The values that follow come from the supplement of paper PMC8183993.

Each structure is given as a SMILES string. Structures can show the parent of a compound that is named as a salt. ± gives the standard deviation of the averaged measurements. In all, about 3,200 compounds were measured (“nuclei count (viability) relative to DMSO”: median about 99, lowest 2% from about 16 on). The full list was thinned out, with the lowest values kept by preference.

This test has as its system U2OS. Nature of the test: nuclei count (viability) relative to DMSO (% of DMSO); higher = more viable cells. The note with it: 10 µM; 24 h. The protocol: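 Primary image-based screen in U2OS cells: compounds at 10 uM for 24 h, then a 1 h o-propargyl-puromycin (OPP) pulse, click labelling, and high-throughput microscopy. Mean cytoplasmic OPP intensity and nuclei count were normalised to DMSO wells within each plate (DMSO = 100) and averaged over triplicate plates.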
For `CC(=O)N1CC[N+](C)(C)CC1` [4-Acetyl-1,1-dimethylpiperazinium iodide], the nuclei count was found to be 103. For `COc1cc([C@@H]2c3cc4c(cc3[C@H](O)[C@H]3COC(=O)[C@H]23)OCO4)cc(OC)c1OC` [Podophyllotoxin] the value was 15.6; for `CC(C(=O)OC1CC2CCC(C1)N2C)c1ccc(Br)cc1` (stereo not given) [PG-9 maleate], 98.8.

Take `O=C1Nc2cc(Cl)c(Cl)cc2N2CCNCC12` (stereo not given): the nuclei count came out at 95.9.

Compound `CC12NC(Cc3ccccc31)c1ccccc12` (single isomer, unassigned; (+)) [(+)-MK 801 maleate] showed a nuclei count of 94.2. For `O=C(CCCN1CCC2(CC1)C(=O)N(Cc1cccc(F)c1)CN2c1ccccc1)c1ccc(F)cc1` [3'-Fluorobenzylspiperone maleate] the value was 29.4. For `COc1ccc(C[C@H]2NC[C@H](O)[C@H]2OC(C)=O)cc1` [Anisomycin] the value was 12.5 ± 8.3; for `CC(C)n1cnc2c(C(=O)N[C@H]3CN4CCC3CC4)cc(Cl)cc21`, 96.2. For `CCCCC/C=C\C/C=C\C/C=C\C/C=C\CCCC(=O)Nc1ccc(O)cc1` the value was 97; for `COc1cc2c(cc1O)C(CCc1ccc(Cl)cc1)N(C)CC2` (stereo not given), 104. For the compound `CC1(C)CCCC(C)(C)N1[O]`, the nuclei count was found to be 91.7. For `CC(C)(Cc1c[nH]c2ccc(Cl)cc12)NCCOc1ccccc1OCC1CC1` the value was 11.3; for `N#CC(C#N)=Cc1ccc(O)cc1` [Tyrphostin 8], 102; for `COc1ccc(C(=O)c2c(C)n(CCN3CCOCC3)c3cc(I)ccc23)cc1`, 80. For `C[CH2][Hg][S]c1ccccc1C(=O)[O-].[Na+]` [Thimerosal] the value was 5.97; for `CC(=O)C1=C(O)[C@@H]2[C@H]3c4c[nH]c5cccc(c45)C[C@H]3C(C)(C)N2C1=O` [Cyclopiazonic acid], 75.5; for `CC(=O)C1=C(O)[C@@H]2[C@H]3c4c[nH]c5cccc(c45)C[C@H]3C(C)(C)N2C1=O` [Cyclopiazonic Acid], 90.3. In the case of `CC(C)(O)[C@H]1O[C@H]2CC[C@@]3(C)[C@@](O)(CC[C@H]4Cc5c([nH]c6ccccc56)[C@@]43C)C2=CC1=O` [Paxilline], the nuclei count was found to be 91.2 ± 11. For `CN1C(=O)[C@]23CC4=CC=C[C@H](O)[C@H]4N2C(=O)[C@@]1(CO)SS3` [Gliotoxin] the value was 36; for `Cc1ccc(C[N+](C)(C)C)o1` [5-Methylfurmethiodide], 91.6.
